Source: PubChem BioAssay (National Center for Advancing Translational Sciences (NCATS))
This is a sample that favours compounds with a hit; in the whole collection about 12% have one here.
Cycloheximide cs = counter-screen for Shiga toxin inhibitors: cycloheximide protein synthesis inhibition | cell reporter, cycloheximide protein synthesis inhibition counterscreen | max response, % | 300,000 tested, 12% active; in the data active = max response mostly above about 13%, no sharp cut-off; inactive = mostly below about 14%; also: read at 38.3 µM for the half of the compounds with a filed dose; 0% is about no effect
NS1 function inh = influenza NS1 inhibition; Potency, µM (highest dose often 46.1 µM), for inactives: top-dose activity, positive = more growth; AID 2326; 270,000 tested, 0.4% active; also: potency is read from the fitted curve at half-maximal effect; actives are rising curves; nearly all actives have a fitted effect of over 50% in size
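Growth recovery, yeast-based: influenza A NS1 expressed in S. cerevisiae causes slow growth, and suppressors are detected by OD600. The parent strain without NS1 is used as positive control.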
SARS PLpro yeast = SARS-CoV PLP inhibition in yeast; S. cerevisiae expressing SARS-CoV PLpro, growth rescue; Potency, µM (doses to about 32.9 µM), inactives show at the top dose activity, positive = growth rescue, actives largely listed as activators; 330,000 tested, 0.19% active; also: potency is read from the fitted curve at half-maximal effect; 0% is about no effect; nearly all actives have a fitted effect of over 55% in size
Shiga toxin inh = blocks Shiga toxin action in Vero cells; AID 2315; Vero cells, Shiga toxin protein synthesis inhibition reporter; 290,000 tested, 9.2% active; inhibition, % at 38.7 µM; in the data active = inhibition mostly above about 28%, no sharp cut-off; inactive = mostly below about 43%; also: 0% is about no effect
Starred values were filed as active, the others as inactive; u = inconclusive; x = no result given; + = active, no number; [ ] = dose if it differs, or a comment. Unless noted, calls follow the shape of the full dose curve.

SMILES	Cycloheximide cs	NS1 function inh	SARS PLpro yeast	Shiga toxin inh
CCOC(=O)CN1C(=O)c2ccccc2C1=O	-4.5	-1.5%	1.8%	-8.1
COc1ccc(N(CC(=O)O)S(=O)(=O)c2cccnc2)cc1	-1.0	-6.1%	5.3%	-11.1
O=C(NCCc1ccccc1)c1cccc(N2CCCC2=O)c1	33.2*	9.3%	-2.7%	30.3*
O=C(N/C(=N\O)c1ccccc1)Nc1ccc(Cl)cc1	25.9	-70.6%	-2.4%	47.6*
C[C@H]1COC2=C1C(=O)C(=O)c1c2ccc2c1CCCC2(C)C	25.7*	-3.6%	-3.8%	58.9*
COCc1c(C(=O)OCC(=O)N2CCCC2=O)oc2ccccc12	x	x	-3.6%	x
CN(C(=O)c1ccc(Cl)c([N+](=O)[O-])c1)C1(C)CCS(=O)(=O)C1 (stereo unspecified)	x	x	-9.6%	x
O=C1C(N2CCOCC2)=C(n2nnc3ccccc32)C(=O)c2ccccc21	45.2*	-21.0%	-35.1%	26.4
C#CCOc1c(Br)cc(/C=N\NC(=O)CN2CCOCC2)cc1OCC	0.8	1.9%	-5.7%	-8.5
CSc1ccccc1NC(=O)c1noc2c1CCC2	38.0*	-55.9%	-15.7%	99.7*
COC(=O)c1sc(-c2ccc(Cl)cc2)cc1NC(=O)c1ccccc1C(=O)O	31.3*	7.1%	-2.3%	72.0*
Cc1c(Cl)cccc1N1CC(C)(C)C1=O	9.2	x	-0.3%	-8.9
CCOc1ccc(-c2noc(COC)n2)cc1OC	20.6*	-2.2%	-3.4%	23.3
CCCS(=O)(=O)NCCc1cc2ccc(C)cc2[nH]c1=O	12.4*	1.7%	4.4%	27.9*
O=C(c1ccccc1)c1cccc(C(=O)c2ccccc2)c1	x	x	-8.7%	x
Cc1cc(C)nc(NS(=O)(=O)c2ccc(N3C(=O)C4CC=C(Cl)CC4C3=O)cc2)n1 (stereo unspecified)	-1.5	-20.6%	-2.1%	12.0
Cc1ccc(NC(=S)Nc2ccc3cn[nH]c3c2)cc1	17.9*	5.7%	3.2%	33.5
O=C(Nc1ccc(-c2nc3ccccc3[nH]2)cc1)c1cccc(N2C(=O)CCC2=O)c1	-1.5	7.7%	-5.5%	13.1
Cc1ccc(C)c(/C=N/n2cc(-c3ccccc3)[nH]c2=S)c1	3.1	x	-0.5%	32.9
CCC(=O)NC(=S)Nc1ccc(NC(=S)NC(=O)c2ccccc2)cc1	2.4	-0.8%	0.0%	15.1
O=C(/C(=C(\[O-])c1ccccc1)[n+]1ccc2ccccc2c1)c1ccc(Cl)cc1	27.9	25.3%	8.8%	68.2*
O=C1CNC(=S)N1CCCc1ccccc1	-3.2	-5.6%	-1.2%	-6.4
COc1ccc(NC(=O)N2CCCCCC2)cc1	21.3*	3.7%	-2.5%	50.2*
CCOc1ccc(OCCn2ccnc2)cc1	0.3	2.9%	-8.0%	12.6
CCOC(=O)C1=C(N)OC(CCl)=C(C#N)C1c1ccsc1 (stereo unspecified)	5.7	-19.3%	26.6%	-1.2
SMILES	Cycloheximide cs	NS1 function inh	SARS PLpro yeast	Shiga toxin inh
COc1cc(OC)c(C(=O)OC(C)C(=O)Nc2cccc(C(F)(F)F)c2)cc1OC (stereo unspecified)	-3.0	8.1%	16.5%	-8.6
Cc1cccc(C)c1NC(=O)CNC(=O)CNC(=O)Cc1cccc2ccccc12	x	x	-3.6%	x
Cc1ccc(SC(CC(=O)c2ccc(C)cc2)C(=O)O)cc1 (stereo unspecified)	14.8	-98.8%	-1.8%	17.9
O=C(NNc1nc(-c2ccccc2)c2cc(Br)ccc2n1)c1ccc(S(=O)(=O)N2CCCCC2)cc1	-4.4	u	-5.9%	-8.6
Cc1csc2nc(CSc3nc4ccccc4o3)c(Br)n12	51.7*	-19.9%	-7.4%	78.1*
c1ccc2sc(NC3=NCN(CC4CCCO4)CN3)nc2c1 (stereo unspecified)	36.1*	x	1.6%	32.2
CSc1ccccc1C(=O)OCC(=O)N1CCCC1=O	x	x	1.4%	x
O=C(CSc1nccn1Cc1ccco1)Nc1ccccc1C(F)(F)F	28.5*	3.0%	u	20.9
Clc1cccc(Cl)c1CSc1nnc2ccccn12	0.7	6.3%	8.6%	22.4
O=C(Nc1ccccc1)C1COc2ccccc2O1 (stereo unspecified)	21.7*	4.9%	-9.6%	56.7*
CC(C)N(C(=O)[C@H]1C[C@H](CC(=O)NCC23CC4CC(CC(C4)C2)C3)C(=O)N2CCc3c([nH]c4cc(CCC(=O)N(C)C)ccc34)[C@]12C)C(C)C	x	x	-2.4%	x
CCSc1nsc(NC(=O)Nc2cccc(F)c2)n1	38.8*	-134.2%	-22.7%	x
O=C(c1ccc(Cl)cc1)N1CCN(c2ncccn2)CC1	-2.4	3.1%	-1.3%	-3.7
CC1CC(C)CN(c2ccc([N+](=O)[O-])cc2-c2nn[nH]n2)C1 (stereo unspecified)	6.7	-3.1%	-0.3%	-11.1
COc1ccc(NC(=O)CSCc2ccccc2C)cc1	54.4*	-8.1%	3.6%	64.9*
CC1CCC/C(=N/Nc2nc3ccccc3s2)C1 (stereo unspecified)	44.6*	9.4%	-7.3%	123.3*
Cc1c(C)c2ccc(OCC(=O)Nc3nccs3)cc2oc1=O	44.9*	-5.9%	4.3%	77.6*
O=C(NCCSCc1ccco1)c1ccc(CN2CCOCC2)cc1	9.4*	2.0%	2.0%	66.0
CCN(CC)S(=O)(=O)c1ccc(NC(=O)COc2nc3ccccc3nc2N2CCOCC2)cc1	-6.1	u	15.1%	-7.3
CC(C)c1ccc(/C=C/C(=O)N2CCCCCC2)cc1	21.3*	-16.4%	10.7%	31.0
Cc1[nH]c2c(Br)cccc2c1[C@H]1[C@@H](CC#N)C1(C)C	41.9*	-40.4%	-32.0%	62.8*
NNC(=O)c1cccc(COc2ccc3c(c2)CCC3)c1	206.5*	u	-15.5%	196.1*
CCOc1ccc(OCc2ccc(C(=O)N3CCOCC3)cc2)cc1	36.2*	-5.0%	7.7%	44.4*
CCC/C=C1/CCCOC(C(=O)NCC2CC2)(C(F)(F)F)C1 (stereo unspecified)	-6.3	x	x	-12.2
Cc1ccc(NC(=O)COC(=O)Cn2nc(C)c([N+](=O)[O-])c2C)c([N+](=O)[O-])c1	28.0*	7.8%	15.8%	45.4
SMILES	Cycloheximide cs	NS1 function inh	SARS PLpro yeast	Shiga toxin inh
Cc1ccc(C(=O)NC(=S)NCC(=O)c2ccccc2)cc1	17.1*	-14.6%	-1.7%	35.1
c1c2c(cc3sc(N4CCCCC4)nc13)OCO2	21.0	-32.4%	-7.0%	25.0
COc1ccc(N2C(=S)NC3N2C(=S)NC3(C)c2ccccc2)cc1 (stereo unspecified)	36.8*	x	-0.1%	55.6*
O=C(N/N=C/c1ccc(O)cc1)Nc1cccc2nsnc12	39.9*	-0.2%	-1.7%	93.8*
Cc1nnc(NC(=O)C2CCCO2)s1 (stereo unspecified)	3.8	-3.0%	12.2%	6.3
O=C(NC1CC2CCC1C2)c1ccc(CN2CCOCC2)cc1 (stereo unspecified)	33.6*	0.9%	-2.8%	116.7*
COc1cccc(C(=O)Oc2ccc(/C=N/NC(=O)c3ccncc3)cc2OC)c1	-1.2	2.1%	0.1%	-8.3
